A short description of this assay: EMT-state selective cytotoxicity in co-culture – imaging, PC-3E GFP, TEM4-18 mCherry, primary screen (AID 1345086).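 For all read-outs here: cells exposed to compound for 72 h before imaging.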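 For red/green cell ratio (normalised): normalised mesenchymal count divided by normalised epithelial count so high means epithelial killing.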 As to conditions: PC-3E GFP / TEM4-18 mCherry co-culture, imaging cell counts, at 1 µM; for red/green cell ratio (normalised): actives lie on both sides, counts scaled to control wells, 1 = unselective.
The mark [1] stands for this setting: measured here: epithelial PC-3E GFP cell survival.
[2] abbreviates: measured here: mesenchymal TEM4-18 mCherry cell survival.

Active and inactive are the calls of the source.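 Rule for the calls: active = compounds killing one labelled cell type while sparing the other, by normalised counts and ratio limits, not self-fluorescent; inactive = the rest.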

On to `C=C1OC(=O)[C@]2([C@H](C)C=CC(=O)[C@H]2O)[C@H]1O`, for which the red/green cell ratio (normalised) was 1.05 (inactive). In addition, the normalised cell number under setting [1] amounted to 1.08. Besides, the normalised cell number under setting [2] was 1.14.
For the compound `O=C(O)C1CC(C2CCCCN2)CN2CCCCC12` (centres undefined), the red/green cell ratio (normalised) is 1.06 (inactive). Under setting [1], this compound came in with a normalised cell number of 0.95. Moreover, the normalised cell number under setting [2] was 1.
In the same order, the values of `CC(CCOc1ccc(C(=O)O)cc1)C(=O)O` (centres undefined) are 1.1 (inactive), 1.03 and 1.14.
`C[C@]12CCc3occc3C1CC[C@@]13C[C@@H](CCC12)[C@@](O)(CO)C3` (some centres undefined): the red/green cell ratio (normalised) is 1.12 (inactive). Besides, under setting [1], the normalised cell number worked out at 0.94. This compound also came in with a normalised cell number under setting [2] of 1.06.
Regarding `Cc1oc(=O)c2c(O)cc(O)c(C)c2c1C`, the red/green cell ratio (normalised) was 1.03 (inactive). Under setting [1], this compound gave a normalised cell number of 1.11. Also, the normalised cell number under setting [2] was 1.14.
For `COC(=O)C12C(C(C)=O)OC(CC(O)C1O)C2C` (centres undefined) the same measures were 0.97 (inactive), 1.04 and 1.01.
`COC(=O)C[C@@H]1C2(C)C(=O)[C@@H](CC3=C4CC(=O)O[C@@H](c5ccoc5)[C@]4(C)CCC32)[C@H](OC(C)=O)C1(C)C` (some centres undefined): the red/green cell ratio (normalised) was 1.06 (inactive). For the same compound, the normalised cell number under setting [1] amounted to 0.96. This compound also registered a normalised cell number under setting [2] of 1.02.
Regarding `CC(=O)O[C@@H]1C[C@@]2(C)C(CC[C@@H]2C(C)=O)C2CCC3=CC(=O)CC[C@]3(C)C21` (some centres undefined), the red/green cell ratio (normalised) is 1.08 (inactive). The same compound had a normalised cell number under setting [1] of 0.87. Besides, under setting [2], the normalised cell number was found to be 0.94.
In the same order, the values of `c1ccc(SCC2CCCNC2)cc1` (centres undefined) are 0.86 (inactive), 1.24 and 1.06.
Turning to `COC(=O)C[C@@H]1C2(C)C(=O)[C@@H](CC3=C4CC(O)O[C@@H](c5ccoc5)[C@]4(C)CCC32)[C@H](O)C1(C)C` (some centres undefined), the red/green cell ratio (normalised) was 1.16 (inactive). Moreover, the normalised cell number under setting [1] came out at 0.99. Moreover, under setting [2], the normalised cell number is 1.14.
Consider `C=C1[C@@H](C)C2[C@H](Cc3c[nH]c4ccccc34)NC(=O)[C@]23C(=O)/C=C/[C@H](O)C(=O)/C(C)=C/[C@@H](C)C/C=C/[C@H]3[C@@H]1O` (some centres undefined), for which the red/green cell ratio (normalised) is 1.13 (inactive). Moreover, the normalised cell number under setting [1] worked out at 0.96. Further, under setting [2], the normalised cell number is 1.08.
In the case of `C[C@H]1OC(n2cc(F)c(=O)[nH]c2=O)C(O)[C@@H]1O` (some centres undefined), the red/green cell ratio (normalised) is 0.91 (inactive). In addition, the normalised cell number under setting [1] came out at 1.27. The normalised cell number under setting [2] came out at 1.16.
Take `O=c1cc(-c2ccccc2)oc2ccc(O)cc12`: the red/green cell ratio (normalised) was 1.07 (inactive). In addition, the normalised cell number under setting [1] stood at 0.91. This compound also registered a normalised cell number under setting [2] of 0.97.
Turning to `COc1cc(C(=O)O)cc(C)c1C(=O)CC(C)O` (centres undefined), the red/green cell ratio (normalised) is 0.9 (inactive). Further, under setting [1], the normalised cell number is 1.04. Under setting [2], this compound came in with a normalised cell number of 0.94.
Regarding `[N-]=[N+]=N[C@H]1[C@H](Sc2ccccc2)OC(CO)C(O)[C@@H]1O` (some centres undefined), the red/green cell ratio (normalised) was 0.98 (inactive). Moreover, under setting [1], the normalised cell number was 1.08. Under setting [2], the normalised cell number was 1.06.
For the compound `CCSC(SCC)[C@@H]1NC(=O)O[C@H]1[C@H](O)[C@H](O)CO`, the red/green cell ratio (normalised) was 1 (inactive). Moreover, the normalised cell number under setting [1] turned out to be 1.12. Moreover, the normalised cell number under setting [2] came out at 1.12.
Consider `O=C(O)c1cc(O)c2c(c1)[C@@H]([C@@H]1c3cc(C(=O)O)cc(O)c3C(=O)c3c(O[C@H]4O[C@H](CO)[C@@H](O)[C@H](O)[C@H]4O)cccc31)c1cccc(O[C@H]3O[C@H](CO)[C@@H](O)[C@H](O)[C@H]3O)c1C2=O`, for which the red/green cell ratio (normalised) is 0.83 (inactive). The compound also gave a normalised cell number under setting [1] of 1.02. The normalised cell number under setting [2] turned out to be 0.84.
With `C=C1CC[C@@]2(C)[C@H](C)CC[C@H](O)[C@@]2(CCC=C(C)C)[C@@H]1Cc1c[nH]c2ccccc12`, the red/green cell ratio (normalised) is 0.97 (inactive). This compound had a normalised cell number under setting [1] of 0.88. In addition, the normalised cell number under setting [2] was found to be 0.85.
On to `COC(=O)C1O[C@H](OC)[C@@H](OCc2ccccc2)[C@@H](OCc2ccccc2)C1O` (some centres undefined), for which the red/green cell ratio (normalised) was 1 (inactive). Under setting [1], this compound gave a normalised cell number of 1.14. The compound further yielded a normalised cell number under setting [2] of 1.15.
With `C[C@H](CCC(=O)NCC(=O)O)[C@H]1CCC2C3C(C[C@H](O)[C@@]21C)[C@@]1(C)CC[C@@H](O)CC1C[C@H]3O` (some centres undefined), the red/green cell ratio (normalised) is 1.13 (inactive). For the same compound, the normalised cell number under setting [1] turned out to be 0.89. Under setting [2], this compound gave a normalised cell number of 1.01.
Take `CO[C@H]1CC(O[C@@H]2/C(C)=C/C[C@@H]3C[C@@H](C[C@]4(C=C[C@H](C)[C@@H](C5CCCCC5)O4)O3)OC(=O)[C@@H]3C=C(C)[C@@H](O)C4OC/C(=C\C=C\[C@@H]2C)[C@]43O)O[C@@H](C)C1O[C@H]1C[C@H](OC)[C@@H](O)[C@H](C)O1` (some centres undefined): the red/green cell ratio (normalised) was 1.04 (inactive). The compound further came in with a normalised cell number under setting [1] of 1.06. Under setting [2], the normalised cell number was determined as 1.1.
With `CC1CN(c2c(F)c(N)c3c(=O)c(C(=O)O)cn(C4CC4)c3c2F)C[C@H](C)N1` (some centres undefined), the red/green cell ratio (normalised) is 0.99 (inactive). The same compound yielded a normalised cell number under setting [1] of 1.03. Moreover, the normalised cell number under setting [2] came out at 1.02.
Regarding `CC(=O)OC1CCC2(C)C(=CC=C3C2CCC2(C)C3CCC2C(C)/C=C/C(C)C(C)C)C1(C)C` (centres undefined), the red/green cell ratio (normalised) was 1.04 (inactive). The normalised cell number under setting [1] is 0.92. For the same compound, under setting [2], the normalised cell number turned out to be 0.96.
Regarding `C[C@H]1C(=O)CCC2[C@]3(C)CC[C@@]4(C)C5CC(C)(C)CC[C@]5(C)CC[C@]4(C)C3CC[C@@]21C` (some centres undefined), the red/green cell ratio (normalised) was 1.06 (inactive). The compound further displayed a normalised cell number under setting [1] of 1.06. For the same compound, under setting [2], the normalised cell number amounted to 1.13.
For the compound `COC(=O)C1O[C@H](Sc2ccccc2)[C@@H](OC(=O)c2ccccc2)[C@@H](OC(=O)c2ccccc2)C1O` (some centres undefined), the red/green cell ratio (normalised) is 0.96 (inactive). This compound displayed a normalised cell number under setting [1] of 1.05. Under setting [2], this compound yielded a normalised cell number of 1.
In the same order, the values of `COC(=O)c1c(Cl)nc(Cl)c2ccccc12` are 1.07 (inactive), 0.85 and 0.91.
For `C#C[C@H](O)COc1ccc(C(=O)O)cc1` the same measures were 1.18 (inactive), 0.57 and 0.68.
In the same order, the values of `CC(=O)OCC[C@H](C)CCC=C(C)C` are 1.13 (inactive), 1 and 1.13.
Regarding `C[C@H](O)[C@@H]1N[C@H]2N(C1=O)c1ccccc1C21CC2C(=O)NC1c1nc3ccccc3c(=O)n12` (some centres undefined), the red/green cell ratio (normalised) is 1.08 (inactive). Further, the normalised cell number under setting [1] amounted to 0.88. In addition, under setting [2], the normalised cell number came out at 0.95.
For the compound `COc1cc2c(cc1OC)C1C(=O)c3c(O)cc4c(c3OC1CO2)C=CC(C)(C)O4` (centres undefined), the red/green cell ratio (normalised) was 0.7 (inactive). For the same compound, under setting [1], the normalised cell number was 0.94. Besides, under setting [2], the normalised cell number came out at 0.66.
On to `Nc1ccc(Oc2ccccc2)cc1`, for which the red/green cell ratio (normalised) is 0.95 (inactive). The normalised cell number under setting [1] stood at 0.99. The compound also returned a normalised cell number under setting [2] of 0.94.
As for `C=C1[C@@H](C)C2[C@H](Cc3c[nH]c4ccccc34)NC(=O)[C@]23C(=O)/C=C/C(=O)[C@H](O)/C(C)=C/[C@@H](C)C/C=C/[C@H]3[C@@H]1O` (some centres undefined), the red/green cell ratio (normalised) is 0.87 (inactive). This compound also showed a normalised cell number under setting [1] of 1.25. Further, the normalised cell number under setting [2] was 1.09.
With `CC(C)[C@@H]1CCC(CO)=C[C@@H]1/C=C(\CO)C(=O)O`, the red/green cell ratio (normalised) is 0.88 (inactive). The compound also showed a normalised cell number under setting [1] of 1.29. The compound also showed a normalised cell number under setting [2] of 1.13.

The record behind these values is PubChem BioAssay.
